# Source: PubChem BioAssay (National Center for Advancing Translational Sciences (NCATS))
# The list is not random: actives were taken first. Their share in the collection is about 18%.
# Gal4-VP16 FLuc: VP16 counterscreen qHTS for inhibitors of ROR gamma transcriptional activity; Drosophila S2 Gal4-VP16 UAS-luciferase, luminescence, 20 h; Potency, µM (titrated, usually from 53.6 µM), inactives show at the top dose activity, negative = inhibition, actives largely listed as inhibitors; hit rate 3.5% among 310,000; AID 2546, 2010;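 note: Gal4-VP16 expression switched on by copper sulfate through the metallothionein promoter; potency is the fitted concentration of half-maximal effect; nearly all actives have a fitted effect of over 50% in size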
# TDP1 cell CPT: qHTS for Inhibitors of human tyrosyl-DNA phosphodiesterase 1 (TDP1): qHTS in cells in presence of CPT; chicken DT40 Tdp1-/-;hTDP1 cells + 20 nM CPT, ATP luminescence, 48 h; hit rate 12% among 420,000; AID 686979, 2013; Potency, µM (titrated, usually from 46.2 µM), inactives show at the top dose activity change, negative = growth inhibition, actives largely listed as inhibitors; note: potency is the fitted concentration of half-maximal effect; nearly all actives have a fitted effect of over 55% in size
#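 Cell growth measured by CellTiter-Glo luminescence after a minimum 48 h, 37 C compound exposure with 20 nM CPT in Tdp1-knockout DT40 cells stably expressing hTDP1, seeded 400/well; qHTS titration format.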
# TDP1 cell noCPT: qHTS for Inhibitors of human tyrosyl-DNA phosphodiesterase 1 (TDP1): qHTS in cells in absence of CPT; hit rate 15% among 420,000; Potency, µM (top dose mostly 46.2 µM), without a hit: top-dose activity change, negative = growth inhibition, hits mostly inhibitors; DT40 Tdp1-/- hTDP1 cells, no CPT, ATP luminescence, 48 h; note: potency is the fitted concentration of half-maximal effect; nearly all actives have a fitted effect of over 55% in size
#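 Chicken DT40 Tdp1-/- cells complemented with human TDP1, screened without camptothecin (DMSO vehicle only), 400 cells/well. Compounds pin-transferred, cells incubated at 37 °C for at least 48 hr. Growth read as ATP-dependent luminescence (CellTiter-Glo, 30 min at RT).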
# IL1B secr inh: qHTS for Inhibitors of Inflammasome Signaling: IL-1-beta AlphaLISA Primary Screen; AID 743279, 2014; hit rate 4.7% among 360,000; activity change, % at 57.5 µM; THP-1 LPS/ATP IL-1B secretion, AlphaLISA, 16 h; hits give low values; in the data active = activity change below about -50%; inconclusive = mostly about -30% to -49%
#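 THP-1 cells pretreated 1 hr with compounds (up to 57.5 uM final), then stimulated with LPS (250 ng/mL final) plus ATP (1.25 mM final); secreted IL-1B measured by AlphaLISA after 16 hr, decreased signal indicating inhibition.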
# RORgamma inh: qHTS for inhibitors of ROR gamma transcriptional activity | Potency, µM (series often up to 53.6 µM), for the others: at the top dose activity change, negative = inhibition, hits mostly inhibitors | AID 2551, 2010 | hit rate 5.4% among 310,000 | Drosophila S2 Gal4-RORgamma UAS-luciferase reporter, 20 h; note: potency is the fitted concentration of half-maximal effect; nearly all actives have a fitted effect of over 60% in size
# Target sequence (P51450 whole entry, looked up, the tested form may be a part): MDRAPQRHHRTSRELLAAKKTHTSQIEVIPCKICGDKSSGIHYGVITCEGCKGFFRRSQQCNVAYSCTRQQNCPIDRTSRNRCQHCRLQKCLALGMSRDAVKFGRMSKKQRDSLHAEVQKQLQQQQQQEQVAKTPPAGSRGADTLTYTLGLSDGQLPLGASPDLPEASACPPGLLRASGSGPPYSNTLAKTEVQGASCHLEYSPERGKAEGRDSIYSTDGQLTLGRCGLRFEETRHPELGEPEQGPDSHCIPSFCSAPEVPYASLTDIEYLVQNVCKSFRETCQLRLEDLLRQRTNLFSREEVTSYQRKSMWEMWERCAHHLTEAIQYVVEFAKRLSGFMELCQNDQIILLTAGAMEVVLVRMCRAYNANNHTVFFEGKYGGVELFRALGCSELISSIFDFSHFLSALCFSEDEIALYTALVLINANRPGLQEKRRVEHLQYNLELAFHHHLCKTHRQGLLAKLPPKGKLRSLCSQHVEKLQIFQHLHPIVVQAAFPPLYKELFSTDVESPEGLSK
#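 Stable Schneider cell line, Gal4 DNA-binding domain fused to ROR gamma, UAS-luciferase. Cmpd 1 hr RT → CuSO4 700 uM final → 20 hr RT → luciferase reagent 10 min → luminescence.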
# LDHA block: qHTS assay for inhibitors of human lactate dehydrogenase | L-lactate dehydrogenase A chain (Homo sapiens), P00338 | purified LDHA, NADH/diaphorase-resazurin fluorescence; hits give low values | activity change, % (values are at about 110 or 230 µM) | hit rate 0.15% among 480,000 | AID 1347041, 2019; in the data active = activity change below about -30%; inconclusive = mostly about -25% to -30%;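 note: plate controls were DMSO wells for no effect and wells without enzyme for full effect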
#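 Human LDH5 (2 nM) was incubated with 0.06 mM NADH and 0.2 mM pyruvate for 5 min at room temperature in Tris pH 7.4. Remaining NADH was coupled through diaphorase/resazurin, and resorufin fluorescence was read at 0 and 20 min.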
# The depositor's hits bear a star; u = inconclusive; x = no result given. Unless noted, calls come from the whole dose curve; as a rule, active = well fitted curve in the direction sought with a large enough effect; inconclusive = small, poorly fitted or top-dose-only effect, or another doubt; inactive = no such curve, though single readings can be large; an effect the other way counts as inactive or inconclusive. Unless noted, % is set by controls: 0 for no effect and ±100 for the full control effect.
SMILES,Gal4-VP16 FLuc,TDP1 cell CPT,TDP1 cell noCPT,IL1B secr inh,RORgamma inh,LDHA block
Cc1cc(C(=O)N/N=C/c2c(C)nn(-c3ccccc3)c2C)n[nH]1,8%,0%,-19%,-13,3%,-2
C=CCN(Cc1ccccc1F)C(=O)c1nn(CC)c(=O)c2ccccc12,x,x,x,x,x,-5
COc1ccc(C2C3C=CCC(c4cccc(-c5ccc(C)cc5)c4)C3C(=O)N2Cc2ccccc2)cc1Cl (stereo unspecified),-6%,23µM*,13µM*,8,6%,-2
CC(=O)c1cccc(-n2nnnc2SCC(=O)Nc2ccccc2N2CCCCC2)c1,-5%,u,23µM*,-17,-1%,-3
CC(Cc1cccs1)NC(=O)Nc1ccc([N+](=O)[O-])cc1 (stereo unspecified),15%,u,16µM*,-14,u,-7
CC(C)(C)C1CCC(OC(=O)C[N+]2(C)CCCC2)CC1 (stereo unspecified),2%,4.1µM*,5.2µM*,8,8%,-13
CC(=O)Nc1ccc(NC(=S)NC(NC(=O)C(C)(C)C)C(Cl)(Cl)Cl)cc1 (stereo unspecified),x,x,x,x,x,-3
COc1ccc(C2C3C=CCC(c4cccc(-c5ccc(N(C)C)cc5)c4)C3C(=O)N2Cc2ccccc2)cc1Cl (stereo unspecified),4%,x,x,x,27%,x
COc1cc2ccccc2cc1C(=O)N1CCN(c2nc3c(C)cc(C)cc3s2)CC1,x,u,18µM*,x,x,-5
Cc1ccc(CN2CCCN(CC(=O)Nc3ccc(C)cc3C)S2(=O)=O)cc1,x,u,15µM*,x,x,-2
CCCCCCn1nc(C(=O)OCC#N)c2ccccc2c1=O,x,x,x,x,x,4
CCOC(=O)C1=C(C)NC(=S)NC1c1ccc(-c2cccc(Cl)c2C)o1 (stereo unspecified),8.9µM*,16µM*,12µM*,-14,4µM*,-9
CCCCc1ccc(-c2cc(C(=O)NC3CC3)c3cc(Br)ccc3n2)cc1,x,x,x,x,x,-9
CC1C(=O)C(C)C(c2cc(Br)ccc2O)NC1c1cc(Br)ccc1O (stereo unspecified),x,-26%,u,-97*,x,-2
CN(C)CCCN1c2ccccc2CCc2ccc(Cl)cc21,-4%,15µM*,10µM*,u,u,-6
CCOc1ccc(C(C)NC(=O)Cc2cccs2)cc1OCC (stereo unspecified),x,x,x,x,x,-2
CN(C)c1ccc(/C=C/N2C=CCc3c2ccc2ccccc32)cc1,x,0.079µM*,0.089µM*,x,x,x
Cc1cc(C)n(-c2ccc(C(=O)Nc3cccc(S(=O)(=O)N4CCCC4)c3)cc2)n1,u,18µM*,9.2µM*,1,u,-4
O=C(CCNS(=O)(=O)c1ccc2c(c1)CCN2C(=O)C1CC1)Nc1ccc(Cl)cc1,x,10µM*,12µM*,x,x,-5
COc1ccc(NC2=CC(c3ccccc3)N(c3ccc(OC)cc3)C2=O)cc1 (stereo unspecified),2%,u,8.2µM*,-18,2%,2
Cc1ccc(CC2S/C(=N/c3ccccn3)NC2=O)cc1 (stereo unspecified),3.5µM*,6%,-15%,14,2.8µM*,-3
CC(C)(C)OC(=O)N1CCC(c2c(C(=O)N3CCN(c4ccccc4)CC3)cnn2-c2ccccc2)CC1,x,u,16µM*,x,x,0
COCCn1c(SCC(C#N)CCC#N)nnc1-c1ccc(Cl)cc1 (stereo unspecified),x,x,x,x,x,3
Cc1ccc(NC(=O)c2cccc(N3C(=O)C4C5C=CC(C5)C4C3=O)c2)cc1C (stereo unspecified),-6%,23µM*,21µM*,-23,38%,-1
